Laboratory results taken from PubChem BioAssay (NCI).
The panel holds about 83,000 compounds, 20% with a hit somewhere; the sample as a whole holds those more often.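 Values shown are percent growth following 48 h exposure of cells in 96-well plates to a single concentration of compound; below 10 was considered active.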 Values without a mark were called inactive. Activity calls are given as the source filed them.

System: HCC-2998 colon
Experiment: NCI-60 one-dose screen, 48 h (100 = growth as untreated, 0 = no growth, -100 = all killed)
Conditions: 10 µM

Row | SMILES | growth
1 | O=C(Nc1ccc(Cl)cc1)N1NC(c2ccc(Cl)cc2)C=C1c1ccccc1 (stereo not given) | 97.5%
2 | CCn1cc(C(=O)O)c(=O)c2cnc(N3CCCC3)nc21 | 107%
3 | COc1ccc(C2=Nc3c(C)nn(-c4ccccc4)c3NC(c3ccc(Oc4ccnc5cc(Cl)ccc45)c(OC)c3)C2)cc1 (stereo not given) | 89.7%
4 | Cn1c(N)c(N=Nc2ccc(S(=O)(=O)Nc3nccs3)cc2)c(=O)n(C)c1=O | 95.9%
5 | COc1cc(-c2nc(-c3nnc(-c4ccccc4Cl)o3)c3ccccn23)cc(OC)c1OC | 94.7%
6 | COc1ccc(-c2nc3sc(-c4ccc(OC)cc4)c(-c4ccc(OC)cc4)n3c2/C=C/c2ccc(C(C)C)cc2)cc1 | 111%
7 | N#CSCC1CC(O)(c2ccccc2)CC(c2ccc(Cl)cc2)O1 (stereo not given) | 94.9%
8 | CS(=O)(=O)Nc1cccc(-c2cc(-c3ccccc3Cl)c(C#N)c(N)n2)c1 | -3.16% (active)
9 | O=C(/C=C/c1cc2ccccc2[nH]c1=O)c1ccc2c(c1)OCO2 | 105%
10 | CC(C)(Cl)CCC1=C(Cl)C(=O)c2ccccc2C1=O | 74.3%
11 | O=C1C(c2ccccc2)C2C=CC(C2)N1O (stereo not given) | 103%
12 | CC(C)(C)NC/C(=C\c1ccccc1)C(=O)c1ccccc1 | -78.6% (active)
13 | NC(=O)c1ccc(-c2cccc3c(=O)nc(N4CCOCC4)oc23)cc1 | 101%
14 | COC(=O)C1(C)Cc2cc(OC(C)=O)c(OC(C)=O)cc2N1 (stereo not given) | 112%
15 | CC(=O)c1nc2ccccc2n1CCN1CCN(C)CC1 | 37.9%
